Reference: PubChem BioAssay AID1159580 (chemical genetic matrix, 2015)
Values joined by “and” are separate entries in the source; they are usually repeats but may differ in a detail not shown here. Equal values may be shown once. Out of some 5,500 compounds screened, about 2,000 (36%) were called active. About 18% were inconclusive and are not listed. No stated cut-off is given here; in the data, active means normalized growth mostly below about 0.91 (no sharp cut-off); inconclusive means no clear call, values can overlap the other calls; inactive means mostly above about 0.92. The list shows a part of the results.

Assay: chemical genetic growth profiling, strain panel (AID 1159580);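 further: tested at 20 µM; growth read once vehicle control cultures reached saturation at 30 °C; 1 = growth at the plate median or of vehicle wells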
Conditions: growth OD

Measured: normalized growth

Cn1c(=O)[nH]c2ncn(C)c2c1=O
inactive: S. cerevisiae deletion strains, locus YJR043C, strain POL32, stronger effect = lower value 1.02 | S. cerevisiae deletion strains, locus YJR075W, strain HOC1, stronger effect = lower value 1.01 and 1 | S. cerevisiae deletion strains, locus YKL009W, strain mrt4, stronger effect = lower value 1.03 | S. cerevisiae deletion strains, locus YKL068W, stronger effect = lower value 0.988 | S. cerevisiae deletion strains, locus YKL085W, strain MDH1 (second series), stronger effect = lower value 0.993 | S. cerevisiae deletion strains, locus YKL085W, strain MDH1, stronger effect = lower value 0.993 | S. cerevisiae deletion strains, locus YKL160W, strain elf1, stronger effect = lower value 1.02 | S. cerevisiae deletion strains, locus YKL190W, strain CNB1, stronger effect = lower value 1.01 | S. cerevisiae deletion strains, locus YKR001C, strain vps1, stronger effect = lower value 0.997 | S. cerevisiae deletion strains, locus YKR026C, strain gcn3, stronger effect = lower value 0.964 | S. cerevisiae deletion strains, locus YKR091W, strain srl3, stronger effect = lower value 0.98 | S. cerevisiae deletion strains, locus YLL001W, strain dnm1, stronger effect = lower value 0.988 | S. cerevisiae deletion strains, locus YLL026W, stronger effect = lower value 0.989 | S. cerevisiae deletion strains, locus YLL041C, strain sdh2, stronger effect = lower value 0.978 | S. cerevisiae deletion strains, locus YLR027C, strain aat2, stronger effect = lower value 1 | S. cerevisiae deletion strains, locus YLR039C, strain RIC1, stronger effect = lower value 1.02 | S. cerevisiae deletion strains, locus YLR058C, strain SHM2, stronger effect = lower value 1.01 | S. cerevisiae deletion strains, locus YLR102C, strain apc9, stronger effect = lower value 0.995 | S. cerevisiae deletion strains, locus YLR221C, strain rsa3, stronger effect = lower value 0.943 | S. cerevisiae deletion strains, locus YLR258W, strain gsy2, stronger effect = lower value 0.993 | S. cerevisiae deletion strains, locus YLR262C, strain YPT6 (second series), stronger effect = lower value 0.983 | S. cerevisiae deletion strains, locus YLR262C, strain YPT6, stronger effect = lower value 1.03 | S. cerevisiae deletion strains, locus YLR268W, strain sec22, stronger effect = lower value 0.988 | S. cerevisiae deletion strains, locus YLR320W, strain mms22, stronger effect = lower value 0.97 | S. cerevisiae deletion strains, locus YLR330W, strain CHS5, stronger effect = lower value 1.01 | S. cerevisiae deletion strains, locus YLR342W, strain FKS1 (second series), stronger effect = lower value 1.03 | S. cerevisiae deletion strains, locus YLR342W, strain FKS1, stronger effect = lower value 0.975 | S. cerevisiae deletion strains, locus YLR357W, strain rsc2, stronger effect = lower value 0.97 | S. cerevisiae deletion strains, locus YLR370C, strain arc18, stronger effect = lower value 0.966 | S. cerevisiae deletion strains, locus YLR371W, strain rom2, stronger effect = lower value 0.986 | S. cerevisiae deletion strains, locus YLR384C, strain iki3, stronger effect = lower value 0.97 | S. cerevisiae deletion strains, locus YLR418C, strain cdc73, stronger effect = lower value 1 | S. cerevisiae deletion strains, locus YML016C, strain PPZ1, stronger effect = lower value 1.01 | S. cerevisiae deletion strains, locus YML032C, strain rad52, stronger effect = lower value 0.995 | S. cerevisiae deletion strains, locus YML120C, strain ndi1, stronger effect = lower value 0.995 | S. cerevisiae deletion strains, locus YML124C, strain tub3, stronger effect = lower value 0.993 | S. cerevisiae deletion strains, locus YMR058W, strain fet3, stronger effect = lower value 0.981 | S. cerevisiae deletion strains, locus YMR078C, strain ctf18, stronger effect = lower value 0.984 | S. cerevisiae deletion strains, locus YMR125W, strain sto1, stronger effect = lower value 0.987 | S. cerevisiae deletion strains, locus YMR129W, stronger effect = lower value 0.984 | S. cerevisiae deletion strains, locus YMR205C, strain PFK2, stronger effect = lower value 0.995 | S. cerevisiae deletion strains, locus YMR223W, strain ubp8, stronger effect = lower value 1.01 | S. cerevisiae deletion strains, locus YMR231W, strain pep5, stronger effect = lower value 0.961 | S. cerevisiae deletion strains, locus YMR263W, strain SAP30, stronger effect = lower value 1.01 and 0.996 | S. cerevisiae deletion strains, locus YMR307W, strain GAS1, stronger effect = lower value 1.06 and 0.981 | S. cerevisiae deletion strains, locus YNL067W, strain RPL9B, stronger effect = lower value 1.01 | S. cerevisiae deletion strains, locus YNL071W, strain lat1, stronger effect = lower value 0.974 | S. cerevisiae deletion strains, locus YNL128W, strain TEP1, stronger effect = lower value 1.02 | S. cerevisiae deletion strains, locus YNL153C, strain GIM3, stronger effect = lower value 1.01 and 0.984 | S. cerevisiae deletion strains, locus YNL175C, strain NOP13, stronger effect = lower value 0.997 | S. cerevisiae deletion strains, locus YNL197C, strain WHI3, stronger effect = lower value 0.995 | S. cerevisiae deletion strains, locus YNL209W, strain ssb2, stronger effect = lower value 0.99 | S. cerevisiae deletion strains, locus YNL224C, strain SQS1, stronger effect = lower value 0.99 | S. cerevisiae deletion strains, locus YNL233W, strain BNI4, stronger effect = lower value 1.01 | S. cerevisiae deletion strains, locus YNL250W, strain rad50, stronger effect = lower value 0.994 | S. cerevisiae deletion strains, locus YNL271C, strain bni1, stronger effect = lower value 0.993 | S. cerevisiae deletion strains, locus YNL298W, strain CLA4, stronger effect = lower value 1 | S. cerevisiae deletion strains, locus YNL307C, strain MCK1, stronger effect = lower value 1.01 | S. cerevisiae deletion strains, locus YNL322C, strain KRE1 (second series), stronger effect = lower value 0.989 | S. cerevisiae deletion strains, locus YNL322C, strain KRE1, stronger effect = lower value 1 and 1.01 | S. cerevisiae deletion strains, locus YNR049C, strain mso1, stronger effect = lower value 0.974 | S. cerevisiae deletion strains, locus YNR052C, strain pop2, stronger effect = lower value 0.992 | S. cerevisiae deletion strains, locus YOL006C, strain TOP1, stronger effect = lower value 1.04 | S. cerevisiae deletion strains, locus YOL012C, strain htz1 0.946 | S. cerevisiae deletion strains, locus YOL147C, strain pex11, stronger effect = lower value 0.988 | S. cerevisiae deletion strains, locus YOR001W, strain rrp6, stronger effect = lower value 0.925 | S. cerevisiae deletion strains, locus YOR061W, strain CKA2, stronger effect = lower value 1.01 | S. cerevisiae deletion strains, locus YOR069W, strain VPS5, stronger effect = lower value 1.01 | S. cerevisiae deletion strains, locus YOR070C, strain gyp1, stronger effect = lower value 0.985 | S. cerevisiae deletion strains, locus YOR080W, strain dia2, stronger effect = lower value 0.977 | S. cerevisiae deletion strains, locus YOR083W, strain WHI5 (second series), stronger effect = lower value 1.02 | S. cerevisiae deletion strains, locus YOR083W, strain WHI5, stronger effect = lower value 1.03 | S. cerevisiae deletion strains, locus YOR106W, strain vam3, stronger effect = lower value 1.01 | S. cerevisiae deletion strains, locus YOR136W, strain idh2, stronger effect = lower value 0.995 | S. cerevisiae deletion strains, locus YOR144C, strain elg1, stronger effect = lower value 0.98 | S. cerevisiae deletion strains, locus YOR184W, strain ser1, stronger effect = lower value 0.991 | S. cerevisiae deletion strains, locus YOR265W, strain rbl2, stronger effect = lower value 0.974 | S. cerevisiae deletion strains, locus YOR270C, strain vph1, stronger effect = lower value 0.971 | S. cerevisiae deletion strains, locus YOR290C, strain snf2, stronger effect = lower value 1.01 | S. cerevisiae deletion strains, locus YOR316C, strain cot1, stronger effect = lower value 0.987 | S. cerevisiae deletion strains, locus YPL051W, strain arl3, stronger effect = lower value 0.982 | S. cerevisiae deletion strains, locus YPL055C, strain LGE1, stronger effect = lower value 1.04 | S. cerevisiae deletion strains, locus YPL078C, strain atp4, stronger effect = lower value 1.01 | S. cerevisiae deletion strains, locus YPL106C, strain sse1, stronger effect = lower value 0.984 | S. cerevisiae deletion strains, locus YPL240C, strain hsp82, stronger effect = lower value 0.971 | S. cerevisiae deletion strains, locus YPL241C, strain CIN2, stronger effect = lower value 1.01 | S. cerevisiae deletion strains, locus YPR119W, strain clb2, stronger effect = lower value 0.983 | S. cerevisiae deletion strains, locus YPR141C, strain kar3, stronger effect = lower value 0.987 | S. cerevisiae deletion strains, locus YPR163C, strain tif3, stronger effect = lower value 0.977 | S. cerevisiae deletion strains, locus YPR167C, strain met16, stronger effect = lower value 0.994 | S. cerevisiae deletion strains, strain wtn01, stronger effect = lower value 0.992 | S. cerevisiae strains, strain wild type, stronger effect = lower value 1
active: S. cerevisiae deletion strains, locus YNL248C, strain rpa49, stronger effect = lower value 0.874
